Tau ThT inhib = inhibitors of human tau fibril formation, thioflavin T binding; AID 1460; Potency, µM (titrated, usually from 57.4 µM), inactives show at the highest dose activity, negative = inhibition, most hits filed as inhibitors; recombinant tau K18 P301L, heparin-induced fibrillization, ThT fluorescence; 270,000 tested, 2.1% active; further: potency means the concentration at half of the fitted maximal effect; nearly all actives have a fitted effect of over 55% in size
Target sequence (P10636 561-689 P618L limits assumed): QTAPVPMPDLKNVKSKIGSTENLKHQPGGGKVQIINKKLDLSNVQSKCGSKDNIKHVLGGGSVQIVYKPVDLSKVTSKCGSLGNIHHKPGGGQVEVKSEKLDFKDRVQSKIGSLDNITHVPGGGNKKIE
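ThT emission at 510 nm, taken 1 hr after adding 30 uM dye, quantifies aggregates formed when 20 uM heparin acts on human tau K18 P301L for 6 hr at 37 C.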
Tau fibril FP = blocks human tau fibril formation measured by polarization; P10636; K18 P301L tau heparin fibrillization, Alexa594 FP, 6 h; Potency, µM (top dose mostly 57.7 µM), without a hit: at the highest dose activity, negative = inhibition, usual class: inhibitors; AID 1468; 280,000 tested, 0.39% active; further: potency means the concentration at half of the fitted maximal effect; nearly all actives have a fitted effect of over 55% in size
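Human K18 P301L fragment (15 uM unlabeled plus 0.24 uM Alexa 594-labeled) in 100 mM sodium acetate pH 7 with compound, aggregation induced by 20 uM heparin for 6 hr at 37 C. ThT (30 uM) added for 1 hr, then Alexa 594 FP read.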
PNC inhibitor = perinucleolar compartment assembly inhibition | PC3M PTB-GFP, PNC prevalence imaging, 16 h; stronger effect = lower value | AID 2417 | 140,000 tested, 3.1% active | activity change (PNC), negative = inhibition, % at 10 µM;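 active means readout at or below -70, meaning at least 70% loss of cells showing the perinucleolar compartment, a nuclear body marking cancer cells; inconclusive means readout between -30 and a set limit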;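 further: plate controls were DMSO wells for no effect and camptothecin positive control wells for full effect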
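PC3M cells stably expressing PTB-GFP, 750–1000 cells/well, treated 16 h at 37 °C with compound (23 nl of library stock), in duplicate. After paraformaldehyde fixation and Hoechst stain, imaged at 20x; PNC prevalence scored by image analysis.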
Tau fluor cs = counter-screen for tau fibril formation inhibitors | tau K18 P301L Alexa594 fluorescence, heparin fibrillization | AID 1463 | 280,000 tested, 0.93% active | Potency, µM (doses to about 57.7 µM), for the others: top-dose activity change, negative = decrease; further: potency means the concentration at half of the fitted maximal effect; nearly all actives have a fitted effect of over 55% in size
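Human tau K18 P301L (15 uM unlabeled, 0.24 uM Alexa 594-labeled) in 100 mM sodium acetate pH 7 with 20 uM heparin, 6 hr at 37 C. ThT 30 uM added, 1 hr ambient; Alexa 594 FP and total fluorescence read at 555/632 nm.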
TRb SRC2 PPI = disrupts binding of human TR beta to SRC2; Potency, µM (top dose mostly 106 µM), without a hit: at the highest dose activity change, negative = inhibition, most hits filed as inhibitors; AID 1469; 280,000 tested, 0.065% active; P10828; TRbeta-SRC2 peptide binding, fluorescence polarization; receptor liganded with 1 µM T3;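 further: potency means the concentration at half of the fitted maximal effect; plate controls were bound peptide for no effect and peptide without receptor for full effect; nearly all actives have a fitted effect of over 50% in size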
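Assay buffer: 20 mM Tris-HCl, 100 mM NaCl, 10% glycerol, 1 mM EDTA, 0.01% NP-40, 1 mM DTT, 1 uM T3, 5% DMSO; TRb LBD 0.6 uM, Texas Red SRC2 20 nM; FP after 5 hr.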
TR SRC2 fluor cs = counter-screen for TRb-SRC2 inhibitors: fluorescence interference. AID 1479. TRb/SRC2 Texas Red total fluorescence interference. 280,000 tested, 0.29% active. Potency, µM (titrated, usually from 106 µM), without a hit: at the top dose fluorescence change, negative = quenching; active means well fitted curve in either direction with a large enough effect; inconclusive means small, poorly fitted or top-dose-only effect; further: potency means the concentration at half of the fitted maximal effect
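Human TRb ligand-binding domain at 0.6 uM with 20 nM Texas Red SRC2 peptide in Tris buffer containing 1 uM T3 and 5% DMSO, incubated with compound 5 h at ambient temperature. Total fluorescence (555/632 nm) calculated as parallel + 2 × perpendicular.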
Numbers without * were called inactive; [ ] = dose if it differs, or a comment. A selection: hits, their analogues and other compounds. The true share with any hit is near 4.6%. Unless noted, the call rests on the fitted dose curve; in most records, active means well fitted curve in the direction sought with a large enough effect; inconclusive means small, poorly fitted or top-dose-only effect, or another doubt; inactive means no such curve, though single readings can be large; an effect the other way counts as inactive or inconclusive. Unless noted, on the % scale 0 is the no-effect control and ±100 the full control effect.

`Cc1cc[n+](-c2nc3ccccc3nc2[N-]S(=O)(=O)c2ccccc2)cc1` gave Tau ThT inhib -16%, Tau fibril FP -2%, PNC inhibitor inconclusive, Tau fluor cs -11%, TRb SRC2 PPI -4% and TR SRC2 fluor cs -3%.
`CCCCNC(=O)CSc1nc2cc3c(cc2c(=O)n1CCCC(=O)NCc1ccc(OC)cc1)OCO3` gave Tau ThT inhib 9%, Tau fibril FP 4%, Tau fluor cs 7%, TRb SRC2 PPI -2% and TR SRC2 fluor cs 3%.
For COC(=O)C1C(=O)C2=C(CC1C)NC(C)=C(C(=O)OC1CCCCC1)C2c1ccc(N(C)C)cc1 (stereo not drawn) the results were Tau ThT inhib inconclusive, Tau fibril FP -2%, PNC inhibitor -100*, Tau fluor cs -30%, TRb SRC2 PPI -6% and TR SRC2 fluor cs -6%.
CN(C)c1ccc(NC(=O)/C=C/c2c(Cl)cccc2Cl)cc1 was read as Tau ThT inhib inconclusive, Tau fibril FP 16%, PNC inhibitor -93*, Tau fluor cs inconclusive, TRb SRC2 PPI 8% and TR SRC2 fluor cs 2%.
`CCOc1ccc(CCNC(=O)c2cc3c(=O)oc4ccc(C)cc4c3s2)cc1OCC` gave Tau ThT inhib -2%, Tau fibril FP -3%, Tau fluor cs -5%, TRb SRC2 PPI 3% and TR SRC2 fluor cs 0%.
Screening CCCCCCCOC(=O)c1ccccc1C(=O)OCCCCCCC returned TRb SRC2 PPI 2%[201 µM] and TR SRC2 fluor cs -6%[201 µM].
`Cc1ccc(NNC(=O)C(O)(c2cccc(C(F)(F)F)c2)c2cccc(C(F)(F)F)c2)cc1` gave Tau ThT inhib -18%, Tau fibril FP 1%, PNC inhibitor 22, Tau fluor cs 13µM*[quencher], TRb SRC2 PPI 0% and TR SRC2 fluor cs -8%.
For COc1ccc(NC(=O)/C(C#N)=C\C=C\c2ccco2)cc1 the results were Tau ThT inhib 2.5µM*, Tau fibril FP 13%, PNC inhibitor 9, Tau fluor cs -9%, TRb SRC2 PPI 4% and TR SRC2 fluor cs 4%.
`O=C1NN(c2ccccc2)C(=O)/C1=C\c1cccc(OC(=O)c2cccs2)c1` gave Tau ThT inhib 16µM*, Tau fibril FP inconclusive, PNC inhibitor -6, Tau fluor cs -25%, TRb SRC2 PPI -1% and TR SRC2 fluor cs -7%.
For CCc1nnc(NC(=O)C2COc3ccccc3O2)s1 (stereo not drawn) the results were Tau ThT inhib -18%, Tau fibril FP 2%, PNC inhibitor -80*, Tau fluor cs -13%, TRb SRC2 PPI -12% and TR SRC2 fluor cs -1%.
Cc1cnnn1-c1cccc([N+](=O)[O-])c1 was read as Tau ThT inhib -7%, Tau fibril FP 0%, Tau fluor cs -5%, TRb SRC2 PPI -4% and TR SRC2 fluor cs -1%.
`COc1cc(N=c2ssnc2Cl)cc(OC)c1` gave Tau ThT inhib -1%, Tau fibril FP 3%, PNC inhibitor inconclusive, Tau fluor cs -9%, TRb SRC2 PPI 1% and TR SRC2 fluor cs -5%.
CCc1ccc(NC(=O)N2CCC(c3ccccc3)C2)cc1 (stereo not drawn) was read as Tau ThT inhib inconclusive, Tau fibril FP -3%, Tau fluor cs -8%, TRb SRC2 PPI -7% and TR SRC2 fluor cs 0%.
`COC(=O)c1cc(CNC(=O)c2cccc(Cl)c2)ccc1OC` gave Tau ThT inhib -4%, Tau fibril FP -15%, PNC inhibitor -89*, Tau fluor cs -5%, TRb SRC2 PPI 0% and TR SRC2 fluor cs 5%.
N#Cc1c(SCC(=O)N2CCCCC2)nsc1SCC(=O)N1CCCCC1 was read as Tau ThT inhib -11%, Tau fibril FP -2%, PNC inhibitor 18, Tau fluor cs -6%, TRb SRC2 PPI 1% and TR SRC2 fluor cs -5%.

Screens (PubChem)
